Experimental data as given in ChEMBL document CHEMBL1961873, “Compounds: GSK PKIS; Assays: Nanosyn kinase panel” (2012).

What was measured:
[1] = biological target: MAP/microtubule affinity-regulating kinase 3 (Homo sapiens) (UniProt P27448); conditions: at 1 µM;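 further: reported values are averaged percent inhibition of MARK3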
[2] = biological target: T1, MAP/microtubule affinity-regulating kinase 4 (Homo sapiens) (UniProt Q96L34); conditions: at 0.1 µM
T1 sequence (whole entry): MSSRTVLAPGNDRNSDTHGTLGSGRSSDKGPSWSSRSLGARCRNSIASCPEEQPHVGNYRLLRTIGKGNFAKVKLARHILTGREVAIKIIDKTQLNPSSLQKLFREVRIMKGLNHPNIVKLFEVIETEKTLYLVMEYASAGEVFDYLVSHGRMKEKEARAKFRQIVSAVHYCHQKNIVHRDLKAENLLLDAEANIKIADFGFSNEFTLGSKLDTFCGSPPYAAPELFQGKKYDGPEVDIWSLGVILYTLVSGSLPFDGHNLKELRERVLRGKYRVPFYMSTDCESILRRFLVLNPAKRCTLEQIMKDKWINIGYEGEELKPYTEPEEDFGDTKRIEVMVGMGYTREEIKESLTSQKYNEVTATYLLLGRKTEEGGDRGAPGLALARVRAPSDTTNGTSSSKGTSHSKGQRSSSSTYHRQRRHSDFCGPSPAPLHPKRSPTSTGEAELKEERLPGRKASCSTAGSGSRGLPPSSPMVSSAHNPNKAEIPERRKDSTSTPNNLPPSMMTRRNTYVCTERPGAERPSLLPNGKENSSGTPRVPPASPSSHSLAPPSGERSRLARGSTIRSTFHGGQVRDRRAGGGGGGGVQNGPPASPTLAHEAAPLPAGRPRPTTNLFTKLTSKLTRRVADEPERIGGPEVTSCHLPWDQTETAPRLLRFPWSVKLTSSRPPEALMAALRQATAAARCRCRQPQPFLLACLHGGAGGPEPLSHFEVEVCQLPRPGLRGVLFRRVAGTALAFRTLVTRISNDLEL

[3] = biological target: T1, MAP/microtubule affinity-regulating kinase 4 (Homo sapiens); conditions: at 1 µM
[4] = biological target: Maternal embryonic leucine zipper kinase (Homo sapiens) (UniProt Q14680); conditions: at 0.1 µM
[5] = biological target: Maternal embryonic leucine zipper kinase (Homo sapiens) (UniProt Q14680); conditions: at 1 µM
[6] = biological target: MAP kinase-interacting serine/threonine-protein kinase 1 (Homo sapiens) (UniProt Q9BUB5); conditions: at 0.1 µM
[7] = biological target: MAP kinase-interacting serine/threonine-protein kinase 1 (Homo sapiens) (UniProt Q9BUB5); conditions: at 1 µM
[8] = biological target: MAP kinase-interacting serine/threonine-protein kinase 2 (Homo sapiens) (UniProt Q9HBH9); conditions: at 0.1 µM
[9] = biological target: MAP kinase-interacting serine/threonine-protein kinase 2 (Homo sapiens) (UniProt Q9HBH9); conditions: at 1 µM
[10] = biological target: Serine/threonine-protein kinase MARK2 (Homo sapiens) (UniProt Q7KZI7); conditions: at 0.1 µM;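 further: mean percent inhibition of PAR-1Balpha kinase activity, reported from the GSK PKIS screen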
Serine/threonine-protein kinase MARK2 (Homo sapiens), sequence (Q7KZI7 whole entry): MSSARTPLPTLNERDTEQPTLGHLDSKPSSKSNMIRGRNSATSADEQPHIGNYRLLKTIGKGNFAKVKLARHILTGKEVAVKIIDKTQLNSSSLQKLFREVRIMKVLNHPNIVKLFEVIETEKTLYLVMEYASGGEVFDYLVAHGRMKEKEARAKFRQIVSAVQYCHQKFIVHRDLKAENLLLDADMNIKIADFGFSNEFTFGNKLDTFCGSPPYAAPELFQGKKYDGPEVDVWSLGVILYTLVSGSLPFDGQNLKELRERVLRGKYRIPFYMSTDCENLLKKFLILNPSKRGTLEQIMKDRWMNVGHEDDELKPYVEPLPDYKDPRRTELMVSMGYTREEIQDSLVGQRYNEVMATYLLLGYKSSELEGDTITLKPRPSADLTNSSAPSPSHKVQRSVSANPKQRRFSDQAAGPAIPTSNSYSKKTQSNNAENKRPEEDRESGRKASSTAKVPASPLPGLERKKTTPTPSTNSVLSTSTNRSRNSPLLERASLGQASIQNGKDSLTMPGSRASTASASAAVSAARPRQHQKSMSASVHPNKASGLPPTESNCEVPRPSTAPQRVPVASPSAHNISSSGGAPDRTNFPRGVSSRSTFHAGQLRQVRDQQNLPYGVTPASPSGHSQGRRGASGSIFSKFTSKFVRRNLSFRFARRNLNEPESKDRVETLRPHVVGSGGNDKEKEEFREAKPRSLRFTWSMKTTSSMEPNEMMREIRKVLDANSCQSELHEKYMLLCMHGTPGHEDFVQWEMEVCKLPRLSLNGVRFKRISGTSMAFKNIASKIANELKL

MAP kinase-interacting serine/threonine-protein kinase 2 (Homo sapiens), sequence (Q9HBH9 whole entry, looked up): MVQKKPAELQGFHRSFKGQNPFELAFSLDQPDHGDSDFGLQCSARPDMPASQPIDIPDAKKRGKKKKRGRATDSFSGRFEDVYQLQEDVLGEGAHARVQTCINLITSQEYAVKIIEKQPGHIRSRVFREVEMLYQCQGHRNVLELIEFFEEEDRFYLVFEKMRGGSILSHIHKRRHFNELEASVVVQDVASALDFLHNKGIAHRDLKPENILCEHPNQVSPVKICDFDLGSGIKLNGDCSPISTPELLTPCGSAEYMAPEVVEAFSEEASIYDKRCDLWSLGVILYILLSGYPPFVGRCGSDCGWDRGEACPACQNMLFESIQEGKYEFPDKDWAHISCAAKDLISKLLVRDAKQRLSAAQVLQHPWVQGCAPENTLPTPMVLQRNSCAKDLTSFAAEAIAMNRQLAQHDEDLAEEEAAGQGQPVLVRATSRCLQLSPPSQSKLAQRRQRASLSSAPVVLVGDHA
Maternal embryonic leucine zipper kinase (Homo sapiens), sequence (Q14680 whole entry, looked up): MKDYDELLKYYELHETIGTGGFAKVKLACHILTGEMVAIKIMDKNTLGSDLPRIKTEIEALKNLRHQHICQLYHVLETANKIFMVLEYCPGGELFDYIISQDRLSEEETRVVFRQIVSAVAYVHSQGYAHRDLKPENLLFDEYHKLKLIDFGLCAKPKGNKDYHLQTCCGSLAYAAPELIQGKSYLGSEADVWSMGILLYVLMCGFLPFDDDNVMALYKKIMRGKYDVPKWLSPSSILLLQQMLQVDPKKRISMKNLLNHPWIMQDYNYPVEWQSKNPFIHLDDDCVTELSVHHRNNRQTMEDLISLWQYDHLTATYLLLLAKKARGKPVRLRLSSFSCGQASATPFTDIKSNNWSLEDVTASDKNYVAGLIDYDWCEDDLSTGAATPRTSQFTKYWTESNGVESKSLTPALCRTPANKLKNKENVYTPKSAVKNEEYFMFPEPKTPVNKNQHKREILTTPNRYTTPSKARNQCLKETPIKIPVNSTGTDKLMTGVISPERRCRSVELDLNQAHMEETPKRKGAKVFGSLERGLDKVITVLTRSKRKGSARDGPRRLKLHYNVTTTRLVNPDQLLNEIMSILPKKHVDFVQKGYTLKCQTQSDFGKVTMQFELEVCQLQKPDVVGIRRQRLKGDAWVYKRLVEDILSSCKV
MAP/microtubule affinity-regulating kinase 3 (Homo sapiens), sequence (P27448 whole entry, looked up): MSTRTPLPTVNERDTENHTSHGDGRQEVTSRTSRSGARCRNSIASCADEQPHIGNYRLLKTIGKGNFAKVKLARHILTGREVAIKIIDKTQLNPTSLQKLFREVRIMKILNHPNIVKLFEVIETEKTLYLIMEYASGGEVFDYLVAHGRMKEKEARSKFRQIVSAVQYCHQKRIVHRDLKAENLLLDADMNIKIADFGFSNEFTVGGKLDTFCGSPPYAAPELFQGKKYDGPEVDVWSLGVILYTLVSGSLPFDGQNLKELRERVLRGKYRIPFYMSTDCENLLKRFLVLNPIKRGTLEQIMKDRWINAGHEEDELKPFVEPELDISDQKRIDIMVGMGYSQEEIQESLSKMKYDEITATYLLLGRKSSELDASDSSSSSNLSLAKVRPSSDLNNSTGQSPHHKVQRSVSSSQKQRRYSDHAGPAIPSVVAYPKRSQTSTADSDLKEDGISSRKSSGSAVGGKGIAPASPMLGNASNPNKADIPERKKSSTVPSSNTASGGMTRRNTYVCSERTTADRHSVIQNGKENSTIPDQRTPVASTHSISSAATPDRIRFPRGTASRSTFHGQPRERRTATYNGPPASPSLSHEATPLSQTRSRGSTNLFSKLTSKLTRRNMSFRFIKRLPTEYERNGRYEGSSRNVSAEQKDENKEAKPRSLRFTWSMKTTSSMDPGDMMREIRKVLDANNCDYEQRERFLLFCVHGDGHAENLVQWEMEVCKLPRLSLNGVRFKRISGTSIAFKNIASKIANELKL
MAP kinase-interacting serine/threonine-protein kinase 1 (Homo sapiens), sequence (Q9BUB5 whole entry, looked up): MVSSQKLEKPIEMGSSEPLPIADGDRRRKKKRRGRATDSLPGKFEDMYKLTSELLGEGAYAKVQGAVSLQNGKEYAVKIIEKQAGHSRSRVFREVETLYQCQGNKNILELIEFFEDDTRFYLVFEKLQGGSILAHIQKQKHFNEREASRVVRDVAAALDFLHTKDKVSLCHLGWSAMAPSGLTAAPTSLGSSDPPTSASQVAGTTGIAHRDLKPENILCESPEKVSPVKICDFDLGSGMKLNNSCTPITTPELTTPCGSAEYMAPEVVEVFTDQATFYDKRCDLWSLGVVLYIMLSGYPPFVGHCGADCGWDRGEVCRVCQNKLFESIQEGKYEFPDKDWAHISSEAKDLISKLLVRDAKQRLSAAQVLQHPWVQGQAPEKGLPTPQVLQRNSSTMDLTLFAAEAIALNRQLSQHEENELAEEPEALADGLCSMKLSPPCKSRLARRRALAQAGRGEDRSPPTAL

Row | SMILES | inhibition [1] [%] | inhibition [2] [%] | inhibition [3] [%] | inhibition [4] [%] | inhibition [5] [%] | inhibition [6] [%] | inhibition [7] [%] | inhibition [8] [%] | inhibition [9] [%] | inhibition [10] [%]
1 | CCn1c(-c2nonc2N)nc2c(C#CC(C)(C)O)ncc(OC[C@@H]3CCCN3)c21 | 67.9 | 11.6 | 55.2 | 1.75 | 18.4 | 1.39 | 1.82 | 0.48 | -0.07 | 12.9
2 | COc1cccc(-n2ncc3c(N/N=C/c4ccncc4)ncnc32)c1 | 7.7 | 1.15 | 5.01 | 2.47 | 6.51 | 23.2 | 70.4 | 15.2 | 59.2 | 1.24
3 | NS(=O)(=O)c1ccc(N/C=C2\C(=O)Nc3ccc4ncsc4c32)cc1 | 42.9 | 11 | 46.3 | 38.6 | 89.5 | 4.69 | 24 | 0.94 | 10.5 | 6.29
4 | COc1cc2c(cc1Nc1nc(Nc3ccsc3C(N)=O)c3cc[nH]c3n1)N(C(=O)CN(C)C)CCC2 | 4.97 | 0.47 | 0.65 | 1.24 | 11.3 | 0.63 | 0.17 | -0.68 | 0.28 | 2.05
5 | Nc1nonc1-c1nc2cnccc2n1C1CCCCC1 | 24.2 | 2.83 | 10.8 | 10.3 | 74.6 | -0.38 | 4.63 | 0.19 | 8.42 | 3.67
6 | CCn1c(-c2nonc2N)nc2c(C#CCN)ncc(OCCCN)c21 | 11.4 | 3.8 | 6.19 | -1.84 | 16 | -0.19 | 7.05 | 5.13 | 10.2 | 7.01
7 | NC(=O)c1sc(-n2cnc3cc(C(F)(F)F)ccc32)cc1OCc1ccccc1Br | 0.82 | 2.12 | 1.92 | 4.69 | 0.55 | 1.99 | 2.87 | 1.3 | 2.88 | -0.02
8 | COc1cc(C=NNc2ncnc3c2cnn3Cc2ccccc2)ccc1O | 4.6 | 1.11 | 3.25 | 13.2 | 47.1 | -2.04 | 0.25 | -0.35 | 1.29 | 1.79
9 | Fc1ccc(-c2ncn(C3CCNCC3)c2-c2ccnc(Oc3ccccc3)n2)cc1 | -0.46 | 1.68 | 1.42 | 3.76 | 4.43 | 1.38 | 2.07 | 1.12 | 0.76 | -1.21
10 | CCn1c(-c2nonc2N)nc2c(C#CC(C)(C)O)nc(O[C@@H](CN)c3ccccc3)cc21 | 101 | 74.5 | 90.7 | 42.2 | 90.4 | 0.51 | 6.37 | 5.3 | 33.1 | 63.9
11 | Cc1cc(-c2ccco2)cc(C)c1/C=C/c1cncc(-c2nn[nH]n2)c1 | 1.64 | 1.35 | 1.35 | 1.3 | 0.19 | 3.16 | 29.9 | 4.58 | 35.2 | 1.91
12 | COc1cccc(COc2cc(-n3cnc4ccccc43)sc2C(N)=O)c1 | 2.02 | 1.15 | 1 | -2.92 | -8.42 | 1.73 | 12 | -0.04 | 6.31 | -2.23
13 | NS(=O)(=O)c1ccc(-c2ccc3c(NC(=O)C4CC4)n[nH]c3c2)cc1 | 5.56 | 0.63 | 2.61 | 0.83 | 1.42 | 4.28 | 17.9 | 0.71 | 6.29 | 0.75
14 | CCn1c(-c2nonc2N)nc2c(C#CC(C)(C)O)ncc(OCC3CCNCC3)c21 | 68.8 | 10.5 | 54.5 | 6.83 | 31.6 | 1.39 | 9.05 | 0.56 | 4.38 | 11.3
